# PubChem BioAssay (NCATS)
# Records with an inconclusive call do not appear. A number with no mark means an inactive call. Calls of active or inactive are those of the source. The call rests on the fitted dose curve; in most records, active means well fitted inhibition curve with a large enough effect; inconclusive means small, poorly fitted or top-dose-only effect; inactive means no such curve, though single readings can be large or run the other way.
# Test system: Zika virus NS2B-NS3 protease (linked construct)
# Assay: Primary screen NINDS Rhodamine qHTS for Zika virus inhibitors (AID 1347160); further: nearly all actives have a fitted effect of over 55% in size
# Settings: purified NS2B-NS3 protease, Rhodamine110 substrate fluorescence; series mostly up to 57.1 µM; activity change, negative = inhibition: at the top concentration
# In short: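 Purified NS2B-NS3 protease with the NS2B hydrophilic domain joined by a flexible linker (25 nM) in 10 mM Tris-HCl pH 8.0, 0.01% Tween 20, preincubated 15 min at RT with compound; Rhodamine110 peptide substrate 1.5 µM; fluorescence change over 15 min; 4-parameter Hill fit.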
# On the % scale 0 is the no-effect control and ±100 the full control effect.
SMILES,"activity change, negative = inhibition",outcome
CN1C(=O)c2ccccc2-n2c(nc3ccccc3c2=O)/C1=C/c1ccccc1,4.97% [at 33.1 µM],–
COc1cc(C)c(C(=O)O[C@H]2[C@@H](O)[C@H](n3ccc(=O)[nH]c3=O)O[C@@H]2CO)c(OC)c1,11.8% [at 33.1 µM],–
C=C1CC2C3(C)C(O)CC(=O)C(C)(C)C3C(OC(C)=O)C(OC(C)=O)C2(C)C2C(=O)OC(C)(C(=O)OC)C(=O)C12C (centres undefined),-6.65% [at 33.1 µM],–
COc1cc(/C=C/CO)ccc1O[C@@H]1O[C@H](CO)[C@@H](O)[C@H](O)[C@H]1O,3.19% [at 33.1 µM],–
COCC(=O)N1CCc2cc(-c3csc(NC(=O)c4cc(OC)cc(OC)c4)n3)ccc21,21.6%,–
CC1=C(C)C(=O)OC(C(C)(O)C2CCC3C4CC=C5CC(OC6OC(COC7OC(CO)C(O)C(O)C7O)C(O)C(O)C6O)CC(O)C5(C)C4CCC32C)C1 (centres undefined),–,inactive [at 15.1 µM]
CC1=CC[C@]2(C(=O)O[C@@H]3O[C@H](CO[C@@H]4O[C@H](CO)[C@@H](O[C@@H]5O[C@@H](C)[C@H](O)[C@@H](O)[C@H]5O)[C@H](O)[C@H]4O)[C@@H](O)[C@H](O)[C@H]3O)CC[C@]3(C)C(CCC4[C@@]5(C)C[C@@H](O)[C@H](O)[C@@](C)(CO)C5CC[C@]43C)C2C1C (some centres undefined),6.79% [at 15.1 µM],–
CC12CCC3c4ccc(O)cc4CCC3C1CCC2OC1OC(C(=O)O)C(O)C(O)C1O (centres undefined),12.5%,–
C=CC(C)(C)C12CC3C(=O)NC(Cc4cnc[nH]4)C(=O)N3C1Nc1ccccc12 (centres undefined),-2.2% [at 33.1 µM],–
CC(C)c1nc(N(C)S(C)(=O)=O)nc(-c2ccc(F)cc2)c1/C=C/[C@@H](O)C[C@@H](O)CC(=O)O,218%,–
CC1CCC2(C(=O)OC3OC(COC4OC(CO)C(O)C(O)C4O)C(O)C(O)C3O)CCC3(C)C(=CCC4C5(C)CCC(O)C(C)(C(=O)O)C5CCC43C)C2C1(C)O (centres undefined),-22.4% [at 15.1 µM],–
CC1=CC(=O)C[C@H]2[C@@H]1CC[C@@H](C)[C@]21CO[C@H](c2ccoc2)C1=O,30.5% [at 33.1 µM],–
C[C@@H]1O[C@@H](O[C@H]2[C@H](OC(=O)C34CCC5(C)C(=CCC6C7(C)CC(O)C(O[C@@H]8O[C@H](C(=O)O)[C@@H](O)[C@H](O)[C@H]8O)C(C)(C(=O)O)C7CCC65C)C3CC(C)(C)CC4O)O[C@H](C)[C@@H](O)[C@@H]2O)[C@H](O)[C@@H](O[C@@H]2OC[C@](O)(CO)[C@H]2O[C@@H]2O[C@H](CO)[C@@H](O)[C@H](O)[C@H]2O)[C@H]1O (some centres undefined),-17.8% [at 10.7 µM],–
CCCCCCc1cccc(NC(=O)[C@H](N)CCP(=O)(O)O)c1,15.3% [at 15.1 µM],–
CCC(=O)NS(=O)(=O)c1ccc(-c2c(-c3ccccc3)noc2C)cc1,19.9%,–
C[C@H]1[C@H](C)CC[C@]2(C(=O)O)CC[C@]3(C(=O)O)C(=CCC4[C@@]5(C)CC[C@H](O[C@@H]6O[C@H](C)[C@@H](O)[C@H](O)[C@H]6O)C(C)(C)C5CC[C@]43C)[C@H]12 (some centres undefined),4.64% [at 15.1 µM],–
C=C1C[C@]23C[C@H]1CC[C@H]2[C@@]12C=C[C@H](O)[C@@](C)(C(=O)O1)[C@H]2[C@@H]3C(=O)O,-1.66% [at 33.1 µM],–
C[C@@H]1O[C@@H](O[C@@H]2[C@@H](O)[C@H](O[C@@H]3[C@@H](O)[C@@H](O)[C@H](O[C@H]4[C@H](OC(=O)[C@]56CCC(C)(C)C[C@H]5C5=CCC7[C@@]8(C)C[C@H](O)[C@H](O[C@@H]9O[C@H](C(=O)O)[C@@H](O)[C@H](O)[C@H]9O)[C@@](C)(CO)C8[C@H](O)C[C@@]7(C)[C@]5(C)CC6)OC[C@H](O)[C@@H]4O)O[C@H]3C)OC[C@H]2O)[C@H](O)[C@H](O)[C@H]1O (some centres undefined),–,inactive [at 10.7 µM]
Cc1c(N2C(=O)c3ccc(C(=O)O)cc3C2=O)c(=O)n(-c2ccccc2)n1C,40.5%,–
Cn1c(=O)c2nc(/C=C/c3cccc(Cl)c3)n(C)c2n(C)c1=O,15.4% [at 112 µM],–
COc1cc(/C=C/C(=O)O[C@H]2[C@H](O)[C@@H](CO)O[C@@]2(CO)O[C@H]2O[C@H](COC(=O)c3ccc(O)cc3)[C@@H](O)[C@H](O)[C@H]2O)cc(OC)c1OC,14.2% [at 15.1 µM],–
C[C@@H]1C[C@H](O[C@@H]2O[C@H](CO[C@@H]3OC[C@](O)(CO)[C@H]3O)[C@@H](O)[C@H](O)[C@H]2O)CC(C)(C)[C@H]1/C=C/[C@@H](C)O,21.2% [at 33.1 µM],–
OC[C@H]1O[C@@H](OCCc2ccc(O)cc2)[C@H](O)[C@@H](O)[C@@H]1O,-2.51%,–
CC(C)(C)NCC(O)COc1cccc2c1CCCC2=O (centres undefined),1.18%,–
